We go through four compounds from PubChem BioAssay (NCATS).

Several values for one entry are separate records, joined by “and”; a condition that tells them apart may be missing. Identical values can stand only once. A number with no mark means an inactive call. Records with an inconclusive call do not appear. Activity calls are given as the source filed them. Unless noted, calls follow the shape of the dose curve; as a rule, active = well fitted curve in the direction sought with a large enough effect; inconclusive = small, poorly fitted or top-dose-only effect, or another doubt; inactive = no such curve, though single readings can be large; an effect the other way counts as inactive or inconclusive.

A short description of experiment [1]: Cell Viability - BJ (AID 421; calls by dose curve;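 also: potency is read from the fitted curve at half-maximal effect; cells exposed to compound for 40 hours at 37 °C before readout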). The settings on record: BJ fibroblast viability, qHTS. In short, it runs like this: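 Cytotoxicity in human BJ foreskin fibroblasts is scored as loss of cellular ATP after a 40-hour exposure, measured by luciferase luminescence. Controls are DMSO and 100 uM tamoxifen.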
On the technique in general: In qHTS, concentration-response curves come from the screen itself.

The nature of experiment [2]: Cell Viability - Jurkat (AID 426;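 active = dose-dependent loss of cell ATP signal giving a full or clear fitted curve, ranked by lower potency value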; also: potency is read from the fitted curve at half-maximal effect). The settings on record: qHTS. In short, it runs like this: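 Jurkat (clone E6-1, human T-cell leukemia) cells, 5000/well in complete medium, were exposed to compound for 40 hr at 37 °C. Viability was read as intracellular ATP by CellTiter-Glo luminescence; AC50 came from Hill fits of concentration-response data.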
Experiment [3] can be described thus: Cell Viability - Hek293 (AID 427;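 active = compounds whose dose-response curve shows a full or clear partial loss of cell viability, called from curve shape rather than a numeric limit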;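 also: potency is read from the fitted curve at half-maximal effect; cells exposed to compound for 40 hours at 37 °C before reading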). The settings on record: qHTS. In short, it runs like this: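 qHTS, human embryonic kidney (adenovirus-transformed) cells; 40 hr cpd, 37 °C; CellTiter-Glo ATP luminescence. Norm: DMSO = 0, 100 uM tamoxifen = 100% inhibition. Hill-fit AC50.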
A short description of experiment [4]: Cell Viability - HepG2 (AID 433; calls by dose curve;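 also: potency is read from the fitted curve at half-maximal effect; potency for ATP loss meaning cytotoxicity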). The settings on record: qHTS. The procedure, abridged: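 Cytotoxicity read as ATP loss (CellTiter-Glo luminescence) after 40 hr compound exposure of HepG2, 1500 cells/well, 37 °C. AC50 by Hill equation; 0% set by DMSO, 100% inhibition by 100 uM tamoxifen.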
Experiment [5] can be described thus: Cell Viability - MRC5 (AID 434; calls by dose curve;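 also: potency is read from the fitted curve at half-maximal effect; potency reflects cytotoxicity seen as loss of intracellular ATP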). The settings on record: MRC5 lung fibroblast viability, qHTS. In short, it runs like this:
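MRC5 normal human lung fibroblasts, 1500 cells/well, exposed to compound for 40 hr at 37 C. Cellular ATP was read by CellTiter-Glo luminescence; data normalized to DMSO and 100 uM tamoxifen, with AC50 from Hill fits.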

A short description of experiment [6]: Cell Viability - SK-N-SH (AID 435; calls by dose curve; also: potency is read from the fitted curve at half-maximal effect). The settings on record: SK-N-SH neuroblastoma cell viability qHTS. The procedure, abridged:
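qHTS cytotoxicity: CellTiter-Glo ATP luminescence after 40 h compound exposure of human neuroblastoma SK-N-SH cells at 37 °C. AC50 derived by Hill-equation fitting, with DMSO as basal and 100 uM tamoxifen as full inhibition.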

Experiment [7] in a line: Cellular Toxicity (caspase-3) HepG2 (AID 654).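 Also: cells exposed to compound for 16 hours before reading; 0% = DMSO alone and 100% = caspase signal from 100 µM tamoxifen.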 The settings on record: HepG2 caspase-3 activation, luminescence, 0% = DMSO only, 100% = tamoxifen; series mostly up to 92.2 µM. The procedure, abridged:
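HepG2 cells (1500/well) in complete medium were treated with compounds for 16 hr at 37 °C. Caspase-3/7 activity was then read as luminescence from peptide-aminoluciferin cleavage. AC50 came from Hill fits, normalized to DMSO and 100 uM tamoxifen.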

A short description of experiment [8]: Cellular Toxicity (caspase-3) BJ (AID 658). The settings on record: BJ fibroblasts, luminescence, normalized: DMSO 0%, staurosporine 100%; series mostly up to 91.7 µM. The procedure, abridged:
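BJ human foreskin fibroblasts, 1000 cells/well, treated 16 hours at 37 °C in complete medium; caspase 3/7 activity by Caspase-Glo luminescence after 1 hr at room temperature. Normalized to DMSO and 10 uM staurosporine; AC50 from Hill fits.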

Experiment [9] can be described thus: Cellular Toxicity (caspase-3) MRC-5 (AID 659). The settings on record: MRC-5 cells, luminescence, normalized: DMSO 0%, 10 µM staurosporine 100%; series mostly up to 91.7 µM. The procedure, abridged: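 MRC-5 human normal lung fibroblasts, 1500 cells/well, treated 16 h at 37 °C in complete medium. Caspase 3/7 measured by Caspase-Glo luminescence after 1 h at room temperature. Normalized to DMSO and 10 uM staurosporine; AC50 from Hill fit.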

The nature of experiment [10]: Cellular Toxicity (caspase-3) Hek293 (AID 664).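 Also: cells exposed to compound for 16 h at 37 °C before readout.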 The settings on record: HEK293 caspase-3 activation, DMSO = 0%, 100 µM tamoxifen = 100%; at 92.2 µM (top of the series). In short, it runs like this: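 HEK293 cells were exposed to compounds in complete medium for 16 hr at 37 °C, then caspase-3/7 activity was read by Caspase-Glo 3/7 luminescence after 20 min at room temperature. Data normalized to DMSO and 100 uM tamoxifen; AC50 from Hill fits.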

The nature of experiment [11]: Cellular Toxicity (caspase-3) N2a (AID 665).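 Also: compound exposure lasted 16 h at 37 °C before readout.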 The settings on record: N2a cells, luminescence, normalized: DMSO 0%, 10 µM staurosporine 100%; series mostly up to 92.2 µM. The procedure, abridged: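 Mouse N2a neuroblastoma cells (1500/well) were treated with compounds for 16 h at 37 °C, then caspase-3/7 activity was read by Caspase-Glo luminescence after 1 h at room temperature. Data were normalized to DMSO and 10 uM staurosporine; AC50 from Hill fits.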

The nature of experiment [12]: Cellular Toxicity (caspase-3) NIH 3T3 (AID 666).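 Also: caspase signal read after 16 h compound exposure; 0% = DMSO basal and 100% = 100 µM tamoxifen stimulation.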 The settings on record: NIH 3T3 caspase-3 activation, apoptosis/toxicity; series mostly up to 92.2 µM. In short, it runs like this:
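Mouse NIH 3T3 fibroblasts (1000 cells/well) were treated with compound for 16 hr at 37°C in complete medium; caspase-3/7 activity was read by Caspase-Glo luminescence. Normalized to DMSO and 100 uM tamoxifen; AC50 from Hill fits.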

A short description of experiment [13]: MultiTox-Fluor Cytotoxicity Assay - LYMP1-001 - Dead Cells (AID 946). The settings on record: LYMP1-001 lymphoblastoid cells, dead-cell protease fluorescence; series mostly up to 92.2 µM. In short, it runs like this:
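Seed 2500 LYMP1-001 cells/well, incubate 5 hr at 37 C; add compound, 16 hr at 37 C; add MultiTox-Fluor reagent, 60 min RT; read dead-cell fluorescence Ex/Em=485/520. Normalize to DMSO and 15 uM tetraoctylammonium bromide.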

Experiment [14] is described as follows: MultiTox-Fluor Cytotoxicity Assay - LYMP1-002 - Live Cells (AID 955). Also: % is scaled to controls: 0 for no effect and ±100 for the full control effect. The settings on record: LYMP1-002 lymphoblastoid live-cell protease fluorescence viability; series mostly up to 46.1 µM. The procedure, abridged:
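Human lymphoblastoid LYMP1-002 cells, 2500/well in complete medium, rested 5 hr at 37 C, then exposed to compounds for 16 hr at 37 C. Live-cell protease cleavage of GF-AFC read by fluorescence (Ex/Em 405/510) after 60 min at room temperature; AC50 from Hill fits.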

Experiment [15] in a line: MultiTox-Fluor Cytotoxicity Assay - LYMP1-003 - Dead Cells (AID 961). Also: nearly all actives have a fitted effect of over 70% in size. The settings on record: LYMP1-003 lymphoblastoid cells, dead-cell protease fluorescence; series mostly up to 92.2 µM. The procedure, abridged:
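LYMP1-003 lymphoblastoid, 2500 cells/well, 5 hr settle then 16 hr cpd at 37 C; MultiTox-Fluor reagent 60 min RT; Ex/Em 485/520 dead-cell signal; norm. DMSO = 0%, 15 uM tetraoctylammonium bromide = 100%; Hill AC50.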

Experiment [16] is described as follows: Cell Viability - LYMP2-008 (AID 980). Also: nearly all actives have a fitted effect of over 60% in size. Also: potency is read from the fitted curve at half-maximal effect. The settings on record: LYMP2-008 lymphoblastoid cell viability, qHTS; series mostly up to 92.2 µM. In short, it runs like this: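 Human lymphoblastoid cells (2500/well) were plated, held 5 hr at 37 C, then exposed to compounds for 24 hr at 37 C in complete medium. Intracellular ATP was read by CellTiter-Glo luminescence; AC50 from Hill-fitted concentration-response.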

Experiment [17] in a line: Cell Viability - LYMP1-002 - Assay at 24 hr (AID 993). Also: % is scaled to controls: 0 for no effect and ±100 for the full control effect. The settings on record: LYMP1-002 lymphoblastoid cells viability; series mostly up to 92.2 µM. In short, it runs like this: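 Human lymphoblastoid LYMP1-002 cells, 2500/well in complete medium, were treated with compounds for 24 h at 37 C; intracellular ATP was read by CellTiter-Glo luminescence. AC50 values came from Hill-equation fits of qHTS concentration-response data.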

Experiment [18] in a line: qHTS Assay for Identification of Small Molecule Inducers of Hypoxia Response (AID 2120; active = well fitted curve in the direction sought with a large enough effect in the signal ratio, with a control signal flat, not every such curve was filed as active; the % refers to the signal ratio; also: 0% is about no effect). The settings on record: hypoxia response reporter cells, beta-lactamase ratio readout; series mostly up to 104 µM. In short, it runs like this:
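HRE-beta-lactamase reporter in CellSensor HRE-bla ME-180 cells, 2500 cells/well in Opti-MEM with 0.5% dialyzed FBS; compounds tested as titration series, 17 h at 37 degrees C. CCF4 substrate 2.5 h at room temperature; AC50 from 460/530 nm ratio.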

Experiment [19] has as its target Peroxisome proliferator-activated receptor alpha (Homo sapiens) (UniProt Q07869). The experiment can be described thus: qHTS assay for small molecule agonists of the peroxisome proliferator-activated receptor alpha (PPARalpha) signaling pathway (AID 651778). Also: % of control where 0% means no effect. The settings on record: PathHunter PPARalpha complementation, chemiluminescence, 6 h; hits give high values. In short, it runs like this: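 Enzyme-fragment complementation assay in which ligand-bound PPARalpha translocates and forms an active enzyme that generates chemiluminescence. Cells were plated overnight, exposed to compound for 6 hr at 37 C, and then given detection reagent for 60 min at room temperature.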

Experiment [20] in a line: qHTS assay for cell viability of the p53RE-bla HCT-116 cell line (AID 743292). Also: % is scaled to controls: 0 for no effect and ±100 for the full control effect; nearly all actives have a fitted effect of over 55% in size. The settings on record: p53RE-bla HCT-116 viability, ATP luminescence, 16 h; series mostly up to 95 µM. In short, it runs like this: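 CellSensor p53RE-bla HCT-116 cells, 4,000/well, preincubated 5 h at 37 C, then exposed to compounds in DMSO for 16 h at 37 C. Viability read as CellTiter-Glo luminescence (intracellular ATP) after 30 min at room temperature.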

Chain of Peroxisome proliferator-activated receptor alpha (Homo sapiens) (Q07869 whole entry, looked up, the tested form may be a part): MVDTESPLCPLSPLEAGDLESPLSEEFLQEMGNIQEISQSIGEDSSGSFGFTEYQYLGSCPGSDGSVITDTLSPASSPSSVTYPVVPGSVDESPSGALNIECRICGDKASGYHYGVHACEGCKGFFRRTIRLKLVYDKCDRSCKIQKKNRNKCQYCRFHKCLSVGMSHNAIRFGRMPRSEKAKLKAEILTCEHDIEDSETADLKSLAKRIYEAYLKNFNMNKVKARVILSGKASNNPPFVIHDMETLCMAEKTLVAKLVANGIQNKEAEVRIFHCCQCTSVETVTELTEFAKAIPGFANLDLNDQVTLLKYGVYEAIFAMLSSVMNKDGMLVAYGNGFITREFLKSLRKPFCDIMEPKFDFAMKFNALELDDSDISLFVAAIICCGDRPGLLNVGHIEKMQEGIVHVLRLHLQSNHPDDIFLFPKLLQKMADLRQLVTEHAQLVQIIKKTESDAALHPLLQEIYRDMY

Regarding `OC[P+](CO)(CO)CO`, the Potency was > 92 µM in [1]; 31.3 µM in experiment [2]; > 92 µM in experiment [3]; > 92 µM in experiment [4]; > 92 µM in experiment [5]; > 92 µM in experiment [6]. In addition, the Potency in [16] is 39.8 µM (active). Moreover, the compound was classed as inactive in experiment [7], in experiment [8], in experiment [9], in experiment [11], in experiment [13] and in [14]. Also, the caspase-3 activation in experiment [10] is 0.818%. Moreover, the Potency result in experiment [12], in experiment [15], in [17], in [18] and in experiment [20] was “inactive” each time. Besides, in [19], the max response is -6.87% and -1.39%.
With `NC1CCC(CC2CCC(N)CC2)CC1` (stereo not given), the Potency in experiment [1], in experiment [2], in experiment [3], in [4], in [5] and in [6] was > 92 µM each time. Further, the result in [7], in [8], in experiment [9], in experiment [11], in experiment [13] and in experiment [14] was inactive. Further, in experiment [10], the caspase-3 activation was -0.935%. In addition, the Potency result in experiment [12], in experiment [15], in experiment [16], in [17], in [18] and in experiment [20] was “inactive” throughout. In addition, the max response in [19] is -7.49% and -0.343%.
Regarding `Oc1ccc(Cl)c(Cl)c1`, the Potency in [1], in experiment [2], in experiment [3], in experiment [4], in [5] and in experiment [6] was > 92 µM in each case. Also, the result in experiment [7], in [8], in experiment [9], in [11], in [13] and in experiment [14] was inactive. Also, in experiment [10], the caspase-3 activation is 0.945%. The Potency result in [12], in experiment [15], in experiment [16], in experiment [17], in experiment [18] and in experiment [20] was “inactive” in each case. The max response in experiment [19] is -3.58%.
For the compound `CCCCC(=O)Cl`, the Potency in experiment [1], in experiment [2], in [3], in experiment [4], in experiment [5] and in [6] was > 92 µM throughout. For the same compound, the result in [7], in [8], in experiment [9], in experiment [11], in experiment [13] and in experiment [14] was inactive. Moreover, the caspase-3 activation in [10] is -0.249%. Further, the Potency result in experiment [12], in experiment [15], in experiment [16], in experiment [17], in experiment [18] and in [20] was “inactive” each time. In addition, the max response in experiment [19] is -8.92%.
